# PubChem BioAssay (Tox21)
# Records with an inconclusive call do not appear. Entries that show only a call come without a potency. The source made the active and inactive calls. Unless noted, the call rests on the fitted dose curve; in most records, active means well fitted curve in the direction sought with a large enough effect in the repeat runs; inconclusive means weak or mixed curves; inactive means no such curve, though single readings can be large; an effect the other way counts as inactive or inconclusive.
# Legend:
# [1] = qHTS assay to identify small molecule antagonists of the glucocorticoid receptor (GR) signaling pathway - cell viability counter screen (AID 720693); further: nearly all actives have a fitted effect of over 55% in size
# [2] = qHTS assay for identifying genotoxic compounds that show differential cytotoxicity against isogenic chicken DT40 cell lines with known DNA damage response pathways - wild type cell line (AID 743012); further: nearly all actives have a fitted effect of over 60% in size
# Outline: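 CellTiter-Glo luminescence readout of viability in wild type DT40 cells after 40 h compound exposure at 37 C/5% CO2; 300 cells/well; reagent incubated 30 min at room temperature before reading.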
# [3] = qHTS assay for identifying genotoxic compounds that show differential cytotoxicity against isogenic chicken DT40 cell lines with known DNA damage response pathways - Rev3 mutant cell line (AID 743014); further: nearly all actives have a fitted effect of over 55% in size
# [4] = qHTS assay to identify small molecule antagonists of the androgen receptor (AR) signaling pathway - cell viability counter screen (AID 743033; further: nearly all actives have a fitted effect of over 45% in size)
# [5] = qHTS assay to identify small molecule antagonists of the androgen receptor (AR) signaling pathway using the MDA cell line - cell viability counter screen (AID 743041; further: nearly all actives have a fitted effect of over 45% in size)
# Outline: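 Cytotoxicity counter screen: MDA-kb2 AR-luc cells, compound + R1881, 16 h, 37C, 0% CO2; CellTiter-Fluor added at 15.5 h, fluorescence read after 30 min.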
# [6] = system: thyroid hormone receptor (rat, GH3 cells); experiment: qHTS assay to identify small molecule agonists of the thyroid receptor (TR) signaling pathway (AID 743066; calls by dose curve)
# [7] = qHTS assay to identify small molecule antagonists of the estrogen receptor alpha (ER-alpha) signaling pathway - cell viability counter screen (AID 743074; calls by dose curve;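 further: HEK293 cells carrying ER-alpha-UAS-bla reporter stimulated with 17beta-estradiol; nearly all actives have a fitted effect of over 45% in size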)
# [8] = qHTS assay to identify small molecule antagonists of the estrogen receptor alpha (ER-alpha) signaling pathway using the BG1 cell line - cell viability counter screen (AID 743081);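 further: compound given together with 17beta-estradiol as the ER stimulus; series mostly up to about 70 µM; nearly all actives have a fitted effect of over 45% in size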
# [9] = qHTS assay for identifying genotoxic compounds that show differential cytotoxicity against isogenic chicken DT40 cell lines with known DNA damage response pathways - Rad54/Ku70 mutant cell line (AID 743015); further: nearly all actives have a fitted effect of over 60% in size
# [10] = qHTS assay to identify small molecule antagonists of the thyroid receptor (TR) signaling pathway - cell viability counter screen (AID 743064); further: nearly all actives have a fitted effect of over 50% in size; further: potency means the concentration at half of the fitted maximal effect
# Outline: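 Compounds were tested on GH3.TRE-Luc cells in the presence of T3 at 1 nM final. Following 23.5 h at 37 °C, cell viability was quantified by CellTiter-Fluor.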
# [11] = molecular target: Aromatase (Homo sapiens) (UniProt P11511); experiment: qHTS assay to identify aromatase inhibitors (AID 743083); further: series mostly up to about 70 µM; nearly all actives have a fitted effect of over 55% in size
# Sequence of Aromatase (Homo sapiens) (P11511 whole entry, looked up): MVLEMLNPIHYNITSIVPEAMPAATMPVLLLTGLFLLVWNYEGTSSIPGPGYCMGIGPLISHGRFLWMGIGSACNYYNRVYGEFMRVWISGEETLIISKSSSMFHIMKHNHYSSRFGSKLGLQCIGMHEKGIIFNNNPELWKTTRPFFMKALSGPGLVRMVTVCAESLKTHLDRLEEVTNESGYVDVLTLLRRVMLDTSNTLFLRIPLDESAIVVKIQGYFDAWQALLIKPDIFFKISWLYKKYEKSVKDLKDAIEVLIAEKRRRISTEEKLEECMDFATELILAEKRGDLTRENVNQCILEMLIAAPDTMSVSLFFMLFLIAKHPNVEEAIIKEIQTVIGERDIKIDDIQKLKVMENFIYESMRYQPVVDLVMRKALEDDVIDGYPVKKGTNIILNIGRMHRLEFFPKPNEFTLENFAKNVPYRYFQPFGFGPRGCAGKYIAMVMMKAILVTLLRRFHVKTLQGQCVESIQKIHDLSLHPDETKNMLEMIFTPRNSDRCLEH
# [12] = qHTS assay to identify aromatase inhibitors - cell viability counter screen (AID 743084);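 further: cells stimulated with testosterone during compound exposure; nearly all actives have a fitted effect of over 55% in size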; further: potency means the concentration at half of the fitted maximal effect
# [13] = qHTS assay to identify small molecule antagonists of the thyroid receptor (TR) signaling pathway (AID 743065)
# Outline: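 GH3.TRE-Luc rat pituitary cells (two TREs driving luciferase) were dosed with compound, then stimulated with 1 nM T3 (final) for 23.5 h at 37 C. ONE-Glo luminescence was the read-out, with CellTiter-Fluor fluorescence as the cytotoxicity counter-screen.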
# [14] = molecular target: Estrogen receptor (Homo sapiens) (UniProt P03372); experiment: qHTS assay to identify small molecule antagonists of the estrogen receptor alpha (ER-alpha) signaling pathway (AID 743069; active means well fitted curve in the direction sought with a large enough effect in the signal ratio in the repeat runs, not every such curve was filed as active; the % refers to the signal ratio)
# Sequence of Estrogen receptor (Homo sapiens) (P03372 whole entry, looked up): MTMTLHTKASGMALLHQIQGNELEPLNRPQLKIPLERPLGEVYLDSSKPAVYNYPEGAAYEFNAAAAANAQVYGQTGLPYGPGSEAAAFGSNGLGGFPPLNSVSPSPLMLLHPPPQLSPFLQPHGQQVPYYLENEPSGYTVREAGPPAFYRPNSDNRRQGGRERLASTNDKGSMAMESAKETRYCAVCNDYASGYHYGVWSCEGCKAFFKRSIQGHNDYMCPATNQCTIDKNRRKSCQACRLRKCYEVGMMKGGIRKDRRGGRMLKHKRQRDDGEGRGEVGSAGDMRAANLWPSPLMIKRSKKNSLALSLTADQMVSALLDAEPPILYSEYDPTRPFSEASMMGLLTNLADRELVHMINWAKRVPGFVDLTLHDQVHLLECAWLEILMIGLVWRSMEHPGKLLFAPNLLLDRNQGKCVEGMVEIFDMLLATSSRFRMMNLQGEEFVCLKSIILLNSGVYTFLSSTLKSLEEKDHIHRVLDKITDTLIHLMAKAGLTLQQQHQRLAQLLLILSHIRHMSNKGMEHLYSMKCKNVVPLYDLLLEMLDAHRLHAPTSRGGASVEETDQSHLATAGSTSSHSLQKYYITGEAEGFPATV
# Outline: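 Beta-lactamase FRET fluorescence is read after 2 hr at room temperature with LiveBLAzer B/G substrate. Before that, ER-alpha-bla HEK293 cells sit 4 hr after plating, then receive compound plus 17beta-estradiol and incubate 18 hr at 37C.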
# [15] = molecular target: Estrogen receptor (Homo sapiens) (UniProt P03372); experiment: qHTS assay to identify small molecule agonists of the estrogen receptor alpha (ER-alpha) signaling pathway (AID 743075; calls by dose curve;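 further: HEK293 GripTite cells with ER-alpha and UAS-driven beta-lactamase reporter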)
# [16] = molecular target: Estrogen receptor (Homo sapiens) (UniProt P03372); experiment: qHTS assay to identify small molecule agonists of the estrogen receptor alpha (ER-alpha) signaling pathway using the BG1 cell line (AID 743079); further: nearly all actives have a fitted effect of over 20% in size
# [17] = qHTS assay to identify small molecule antagonists of the estrogen receptor alpha (ER-alpha) signaling pathway using the BG1 cell line (AID 743080; calls by dose curve;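 further: BG1 cells stimulated with 17beta-estradiol alongside compound; series mostly up to about 70 µM; nearly all actives have a fitted effect of over 25% in size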)
# Outline: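 Seeding, 24 h rest, compound transfer from DMSO, 17beta-estradiol addition, 21.5 h incubation, CellTiter-Fluor (30 min, 37 C), then ONE-Glo (30 min, room temperature): this sequence was run on BG1-Luc-4E2 reporter cells.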
# [18] = molecular target: Androgen receptor (Homo sapiens) (UniProt P10275); experiment: qHTS assay to identify small molecule agonists of the androgen receptor (AR) signaling pathway (AID 743036; active means well fitted activation curve with a large enough effect in the signal ratio in the repeat runs, with a control signal flat, not every such curve was filed as active; the % refers to the signal ratio)
# Sequence of Androgen receptor (Homo sapiens) (P10275 whole entry, looked up): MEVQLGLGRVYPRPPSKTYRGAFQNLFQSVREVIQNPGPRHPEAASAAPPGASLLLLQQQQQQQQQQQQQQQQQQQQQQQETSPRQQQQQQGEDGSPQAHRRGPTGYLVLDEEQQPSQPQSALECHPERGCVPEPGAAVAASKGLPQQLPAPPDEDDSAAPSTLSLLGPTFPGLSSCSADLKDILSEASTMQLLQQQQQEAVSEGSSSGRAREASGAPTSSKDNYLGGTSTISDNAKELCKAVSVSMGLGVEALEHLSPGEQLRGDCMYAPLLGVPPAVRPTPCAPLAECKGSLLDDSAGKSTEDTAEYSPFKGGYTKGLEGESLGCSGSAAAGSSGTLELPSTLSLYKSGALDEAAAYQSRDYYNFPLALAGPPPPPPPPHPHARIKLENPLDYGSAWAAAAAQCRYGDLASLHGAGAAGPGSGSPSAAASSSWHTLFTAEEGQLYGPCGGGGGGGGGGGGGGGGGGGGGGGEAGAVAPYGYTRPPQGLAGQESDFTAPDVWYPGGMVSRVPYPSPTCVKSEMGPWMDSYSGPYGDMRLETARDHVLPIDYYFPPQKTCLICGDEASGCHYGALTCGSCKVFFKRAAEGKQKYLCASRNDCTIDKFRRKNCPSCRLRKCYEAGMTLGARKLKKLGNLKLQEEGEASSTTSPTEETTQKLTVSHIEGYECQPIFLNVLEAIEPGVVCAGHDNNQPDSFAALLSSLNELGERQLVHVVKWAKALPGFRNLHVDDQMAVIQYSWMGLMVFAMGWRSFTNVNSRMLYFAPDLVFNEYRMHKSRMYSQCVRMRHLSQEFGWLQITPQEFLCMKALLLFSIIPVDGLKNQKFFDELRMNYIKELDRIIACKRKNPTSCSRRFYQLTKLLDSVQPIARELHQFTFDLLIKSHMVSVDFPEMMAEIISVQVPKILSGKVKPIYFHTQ
# Outline: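 Beta-lactamase under UAS control, stably integrated in HEK293 GripTite cells, reports receptor activation. After 16 h compound treatment, cells received FRET substrate for 2 h at room temperature before fluorescence reading.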
# [19] = molecular target: Androgen receptor (Homo sapiens) (UniProt P10275); experiment: qHTS assay to identify small molecule antagonists of the androgen receptor (AR) signaling pathway using the MDA cell line (AID 743042; further: nearly all actives have a fitted effect of over 55% in size)
# Outline: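 MDA-kb2 breast carcinoma cells carrying MMTV-luciferase (AR/GR responsive) were co-treated with compounds and the agonist R1881 for 16 h at 37C. Inhibition read as ONE-Glo luminescence; CellTiter-Fluor fluorescence measured in parallel for cytotoxicity.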
Structure (SMILES),Potency [1],Potency [2],Potency [3],outcome [4],outcome [5],Potency [6],Potency [7],outcome [8],Potency [9],Potency [10],outcome [11],Potency [12],Potency [13],Potency [14],Potency [15],Potency [16],outcome [17],outcome [18],outcome [19]
C/C=C(\C)C(=O)OCC/C=C\CC,inactive,inactive,inactive,inactive,inactive,inactive,inactive,inactive,–,–,–,–,–,–,–,–,–,–,–
COc1ccc(N=Nc2cc(C)c(N=Nc3ccc(S(=O)(=O)O)cc3)cc2OC)cc1,inactive,inactive,inactive,inactive,inactive,–,inactive,–,inactive,inactive,inactive,48.6 µM (active),–,–,–,–,–,–,–
Nc1c(NC/C=C\COc2cc(CN3CCCCC3)ccn2)c(=O)c1=O,inactive,inactive,inactive,inactive,inactive,–,inactive,–,inactive,23.7 µM (active),inactive,13.3 µM (active),–,–,–,–,–,–,–
CCCCCCCCCCCCC,inactive,inactive,inactive,–,inactive,inactive,inactive,inactive,inactive,inactive,inactive,inactive,inactive,inactive,inactive,inactive,inactive,–,–
CC(=O)OC(C)(C)Cc1ccccc1,inactive,inactive,inactive,inactive,inactive,inactive,inactive,inactive,–,inactive,–,–,inactive,–,–,–,–,–,–
CCCCC[Si](OCC)(OCC)OCC,inactive,inactive,–,inactive,inactive,–,inactive,inactive,inactive,inactive,inactive,inactive,–,–,–,–,–,inactive,inactive
